In PubChem BioAssay (EPA / NIEHS) one finds outcome and AC50 data, which are given here for 34 compounds.

What is called AC50 is the concentration at which the activity in the assay is half-maximal.

Activity calls are given as the source filed them. How the source made its calls: active means hit-call score of the fitted dose curve at least 0.9, where 1 is the maximum; inactive means score below 0.9.

This assay is described as follows: ATG_TA_CIS: Attagene CIS-FACTORIAL HepG2 Assay for human TA Basal Promoter (AID 2282964). To be noted: HepG2 Attagene CIS-factorial TA basal promoter reporter; actives raise or lower the signal. Summed up:
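Read-out: fluorescent reporter-transcript fragments resolved by capillary electrophoresis after RT-PCR and HpaI digestion. Source: HepG2 cells carrying transiently transfected multi-reporter cis constructs, treated 24 h. Endpoint fitted bidirectionally relative to DMSO.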
In the case of `NC(=O)C(F)(F)C(F)(F)C(F)(F)C(F)(F)F`, the compound was called inactive. `O=P(O)(O)OCCC(F)(F)C(F)(F)C(F)(F)C(F)(F)C(F)(F)C(F)(F)F`: the compound was classed as inactive. Turning to `CC(=O)Nc1ccc(N=Nc2cc(C)ccc2O)cc1`, the compound was classed as inactive. Same read-out and setting: next, `CCCCCCC(C)OC(=O)CCCCC(=O)OC(C)CCCCCC` (centres undefined): “inactive”. Consider `CC(Cc1ccc(O)c(O)c1)C(C)Cc1ccc(O)c(O)c1` (centres undefined), for which the AC50 was 18.4 µM (active). In the case of `FC(F)(F)C(F)(F)C(F)(F)C(F)(F)C(F)(F)C(F)(F)C(F)(F)C(F)(F)CCS`, the compound was classed as inactive.

Consider `FC(F)(Br)C(F)(F)C(F)(F)C(F)(F)C(F)(F)C(F)(F)Br`, for which the compound was called inactive.

Consider `OCC(F)(F)C(F)(F)C(F)(F)C(F)(F)C(F)(F)C(F)F`, for which the result was inactive. For `COC(=O)CCC(F)(F)C(F)(F)C(F)(F)C(F)(F)F`, the compound was called inactive. Regarding `FC(F)(F)C(F)(F)C(F)(F)N(C(F)(F)C(F)(F)C(F)(F)F)C(F)(F)C(F)(F)C(F)(F)F`, the result was inactive.

Take `FC(F)(F)C(F)(F)C(F)(F)C(F)(F)C(F)(F)C(F)(F)C(F)(F)C(F)(F)F`: the call was inactive.

In the case of `c1ccc(-c2ccccc2-c2ccccc2)cc1`, the result was inactive. Still for that read-out and setting: next, `CCO[Si](CCC(F)(F)C(F)(F)C(F)(F)C(F)(F)C(F)(F)C(F)(F)F)(OCC)OCC`: “inactive”; `FC(F)(I)C(F)(F)C(F)(F)C(F)(F)I`: “inactive”; `CCCCCCCCC(F)(F)C(F)(F)C(F)(F)C(F)(F)C(F)(F)C(F)(F)F`: “inactive”. The same measure, in the same setting: the same measure for `FC(F)(F)C(F)(F)CNCC(F)(F)C(F)(F)F`: “inactive”. `CC/C=C\CCOC(=O)c1ccccc1`: the result was inactive. Take `O=S(=O)(OCCOC(F)(F)F)C(F)(F)F`: the outcome was inactive. On to `O=S(=O)(O)c1ccc2ccccc2c1`, for which the call was inactive. Turning to `Cc1cccc(N(C)C)c1`, the compound was classed as inactive.

For the compound `FC(F)(F)C(F)(F)C(F)(F)CI`, the compound was classed as inactive. Consider `O=C(O)C(F)(OC(F)(F)C(F)(OC(F)(F)C(F)(OC(F)(F)C(F)(F)C(F)(F)F)C(F)(F)F)C(F)(F)F)C(F)(F)F` (centres undefined), for which the result was inactive. As for `Nc1ccc(Oc2cccc(Oc3ccc(N)cc3)c2)cc1`, the AC50 is 26.8 µM (active). Turning to `FC(F)(F)C(F)(F)C(F)(F)C(F)(F)C(F)(F)C(F)(F)CCS`, the compound was called inactive. For `C=C(C)C(=O)OCC(F)(F)C(F)(F)C(F)(F)F`, the compound was called inactive. Still for that read-out and setting: the same measure for `COC(OC(C)=O)c1ccccc1` (centres undefined): “inactive”. On to `FC(F)(F)C(F)(F)C(F)(F)C(F)(F)C(F)(F)CCI`, for which the outcome was inactive. In the case of `Nc1ccc([N+](=O)[O-])cc1O`, the outcome was inactive. Regarding `C#C[C@]1(O)CC[C@H]2[C@@H]3CCc4cc(OC)ccc4[C@H]3CC[C@@]21C`, the outcome was inactive. Consider `CC(C)=CCCC(C)CCOC(=O)C(C)C` (centres undefined), for which the compound was classed as inactive. As for `OCC(F)(F)C(F)(F)C(F)(F)C(F)F`, the outcome was inactive. For the compound `CC(CCl)OP(=O)(OC(C)CCl)OC(C)CCl` (centres undefined), the compound was called inactive. With `CC(C)OC(=O)c1ccccc1C(=O)OC(C)C`, the call was inactive. With `FC(F)(F)C(F)(F)C(F)(F)C(F)(F)C(F)(F)C(F)(F)CC1CO1` (centres undefined), the compound was called inactive.
